# This is part of a sample that, as a whole, favours compounds with a hit. Of some 79,000 tested, about 15% had one in any assay. Values without a mark were called inactive. Active and inactive are the calls of the source. Cut-off read from the data, not from the text of the source: active = growth inhibition above about 70%; inactive = the rest.
# Experiments:
# [1] = NCI Yeast Anticancer Drug Screen. Data for the rad52 strain (AID 147);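 note: 0% = growth of vehicle-treated control cultures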; conditions: S. cerevisiae rad52 mutant growth inhibition, active compounds read high
# Procedure, shortened: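 Measured: yeast growth inhibition. System: strain with a defined DNA damage repair alteration. Reference: vehicle-treated control cultures.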
# [2] = NCI Yeast Anticancer Drug Screen. Data for the wt1 strain (AID 149);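 note: 0% = growth of vehicle-treated wt1 cultures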; conditions: S. cerevisiae wt1 strain (SPY 50644) growth inhibition, active compounds read high
# Procedure, shortened: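 Vehicle-normalised growth inhibition; strain wt1; compound exposure.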
# [3] = NCI Yeast Anticancer Drug Screen. Data for the rad50EPP+ strain (AID 151);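 note: 0% = growth of vehicle-treated control cultures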; conditions: S. cerevisiae rad50 mutant strain, active compounds read high
# Procedure, shortened: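 One strain with a rad50 alteration (rad50EPP+) was compound-treated, its growth then compared to that of vehicle controls.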
# [4] = NCI Yeast Anticancer Drug Screen. Data for the mgt1 strain (AID 153); conditions: S. cerevisiae mgt1 mutant growth inhibition, active compounds read high
# Procedure, shortened: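 After exposure of the mgt1 yeast mutant to compound, growth was measured and reported as inhibition compared with vehicle controls.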
# [5] = NCI Yeast Anticancer Drug Screen. Data for the rad50 strain (AID 155);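 note: 0% = growth of vehicle-only cultures of the same strain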; conditions: S. cerevisiae rad50 strain growth inhibition, active compounds read high
# Procedure, shortened: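 A DNA repair-deficient yeast mutant serves as the test organism; compound-induced growth inhibition is calculated against vehicle-treated cells.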
# [6] = NCI Yeast Anticancer Drug Screen. Data for the mec2-1 strain (AID 157); conditions: S. cerevisiae mec2-1 strain, active compounds read high
# Procedure, shortened: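 Test agents were screened against the mec2-1 yeast strain, with defined DNA repair or cell cycle alteration. Growth was scored as inhibition against vehicle-only controls.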
# [7] = NCI Yeast Anticancer Drug Screen. Data for the rad14 strain (AID 159);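 note: 0% = growth of vehicle-treated control cultures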; conditions: S. cerevisiae rad14 strain growth inhibition, active compounds read high
# Procedure, shortened: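 Vehicle-treated cultures served as the baseline for growth inhibition of a DNA repair-mutant yeast strain exposed to each compound.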
# [8] = NCI Yeast Anticancer Drug Screen. Data for the sgs1 mgt1 strain (AID 161);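 note: 0% = growth of cultures given vehicle only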; conditions: S. cerevisiae sgs1 mgt1 strain, active compounds read high
# Procedure, shortened: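 Genetically altered yeast, compound exposure, growth inhibition relative to vehicle.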
# [9] = NCI Yeast Anticancer Drug Screen. Data for the CLN2oe strain (AID 163);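 note: 0% = growth of vehicle-only control cultures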; conditions: S. cerevisiae CLN2oe strain, active compounds read high
# Procedure, shortened: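 Here, growth inhibition in a cell-cycle-altered yeast strain after compound exposure was quantified against vehicle control growth.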
# [10] = NCI Yeast Anticancer Drug Screen. Data for the cln2 rad14 strain (AID 165);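 note: 0% = growth equal to vehicle treated cultures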; conditions: S. cerevisiae cln2 rad14 strain, active compounds read high
# Procedure, shortened: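 Growth of compound-exposed yeast (cln2 rad14 genotype) measured and expressed as inhibition relative to vehicle.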
# [11] = NCI Yeast Anticancer Drug Screen. Data for the bub3 strain (AID 167); conditions: S. cerevisiae bub3 mutant strain, active compounds read high
# Procedure, shortened: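 Inhibition values come from growth of compound-treated mutant yeast normalised to vehicle-treated controls.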
# [12] = NCI Yeast Anticancer Drug Screen. Data for the wt2 strain (AID 169);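 note: 0% = growth of vehicle-treated yeast cultures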; conditions: S. cerevisiae wt2 strain growth inhibition, active compounds read high
# Procedure, shortened: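 Genetically defined yeast strains from a DNA-repair/cell-cycle panel were used. Compound-exposed yeast growth was measured, and the inhibition was calculated relative to vehicle treatment.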
# [13] = NCI Yeast Anticancer Drug Screen. Data for the mlh1 strain (AID 171);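 note: 0% = growth of vehicle-treated control cultures of the same strain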; conditions: S. cerevisiae mlh1 strain growth inhibition, active compounds read high
# Procedure, shortened: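 Here the genetically defined yeast mutant is grown with each compound, and the extent to which its growth falls below that of vehicle-exposed cells is reported.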
# [14] = NCI Yeast Anticancer Drug Screen. Data for the sgs1 strain (AID 173);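 note: 0% = growth of vehicle-only control cultures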; conditions: S. cerevisiae sgs1 mutant, active compounds read high
# Procedure, shortened: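 Relative growth inhibition, referenced to vehicle, was determined in a yeast strain with a defined alteration affecting DNA damage repair or cell cycle control after compound exposure.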
# [15] = NCI Yeast Anticancer Drug Screen. Data for the mlh1 rad18 strain (AID 175); conditions: S. cerevisiae mlh1 rad18 strain growth inhibition, active compounds read high
# Procedure, shortened: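 In this whole-cell yeast screen, a strain with altered DNA damage repair is challenged with compound, and its growth is measured against matched vehicle-treated controls.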
# [16] = NCI Yeast Anticancer Drug Screen. Data for the rad18 strain (AID 177); conditions: S. cerevisiae rad18 mutant growth inhibition, active compounds read high
# Procedure, shortened: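 Screen uses a yeast strain with a defined lesion in DNA damage repair; compound effect is read as loss of growth compared to untreated vehicle cultures.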
# [17] = at 5.0 µM (retest, dose inferred, filed as 0.5)
# [18] = at 50.0 µM (retest, dose inferred, filed as 5.0)
smiles,measurement,setting,value
COc1ccc(C(=O)Oc2ccccc2Br)cc1,growth inhibition,[1]; at 1.2 µM,5%
same,growth inhibition,[1]; at 3.7 µM,6%
same,growth inhibition,[1]; at 11.0 µM,3%
same,growth inhibition,[1]; at 33.0 µM,19%
same,growth inhibition,[1]; at 100.0 µM,44%
same,growth inhibition,[2]; at 1.2 µM,-5%
same,growth inhibition,[2]; at 3.7 µM,-7%
same,growth inhibition,[2]; at 11.0 µM,-10%
same,growth inhibition,[2]; at 33.0 µM,-10%
same,growth inhibition,[2]; at 100.0 µM,-3%
same,growth inhibition,[3]; at 1.2 µM,13%
same,growth inhibition,[3]; at 3.7 µM,22%
same,growth inhibition,[3]; at 11.0 µM,26%
same,growth inhibition,[3]; at 33.0 µM,35%
same,growth inhibition,[3]; at 100.0 µM,62%
same,growth inhibition,[4]; at 1.2 µM,-8%
same,growth inhibition,[4]; at 3.7 µM,-5%
same,growth inhibition,[4]; at 11.0 µM,-7%
same,growth inhibition,[4]; at 33.0 µM,-5%
same,growth inhibition,[4]; at 100.0 µM,25%
same,growth inhibition,[5]; at 1.2 µM,8%
same,growth inhibition,[5]; at 3.7 µM,7%
same,growth inhibition,[5]; [17],5%
same,growth inhibition,[5]; at 11.0 µM,8%
same,growth inhibition,[5]; at 33.0 µM,28%
same,growth inhibition,[5]; [18],64%
same,growth inhibition,[5]; at 50.0 µM,6.6%
same,growth inhibition,[5]; at 100.0 µM,62%
same,growth inhibition,[6]; at 1.2 µM,-5%
same,growth inhibition,[6]; at 3.7 µM,-8%
same,growth inhibition,[6]; [17],-20%
same,growth inhibition,[6]; at 11.0 µM,-10%
same,growth inhibition,[6]; at 33.0 µM,-7%
same,growth inhibition,[6]; [18],8%
same,growth inhibition,[6]; at 50.0 µM,5.05%
same,growth inhibition,[6]; at 100.0 µM,20%
same,growth inhibition,[7]; at 1.2 µM,3%
same,growth inhibition,[7]; at 3.7 µM,-1%
same,growth inhibition,[7]; at 11.0 µM,-1%
same,growth inhibition,[7]; at 33.0 µM,10%
same,growth inhibition,[7]; at 100.0 µM,39%
same,growth inhibition,[8]; [17],0%
same,growth inhibition,[8]; [18],78% (active)
same,growth inhibition,[8]; at 50.0 µM,36.1%
same,growth inhibition,[9]; at 1.2 µM,-4%
same,growth inhibition,[9]; at 3.7 µM,-12%
same,growth inhibition,[9]; at 11.0 µM,-18%
same,growth inhibition,[9]; at 33.0 µM,-14%
same,growth inhibition,[9]; at 100.0 µM,9%
same,growth inhibition,[10]; [17],0%
same,growth inhibition,[10]; [18],16%
same,growth inhibition,[10]; at 50.0 µM,-16.3%
same,growth inhibition,[11]; at 1.2 µM,3%
same,growth inhibition,[11]; at 3.7 µM,2%
same,growth inhibition,[11]; [17],18%
same,growth inhibition,[11]; at 11.0 µM,-2%
same,growth inhibition,[11]; at 33.0 µM,5%
same,growth inhibition,[11]; [18],75% (active)
same,growth inhibition,[11]; at 50.0 µM,32.4%
same,growth inhibition,[11]; at 100.0 µM,19%
same,growth inhibition,[12]; at 1.2 µM,-5%
same,growth inhibition,[12]; at 3.7 µM,-13%
same,growth inhibition,[12]; at 11.0 µM,-11%
same,growth inhibition,[12]; at 33.0 µM,-10%
same,growth inhibition,[12]; at 100.0 µM,0%
same,growth inhibition,[13]; at 1.2 µM,-1%
same,growth inhibition,[13]; at 3.7 µM,0%
same,growth inhibition,[13]; at 11.0 µM,-2%
same,growth inhibition,[13]; at 33.0 µM,8%
same,growth inhibition,[13]; at 100.0 µM,39%
same,growth inhibition,[14]; at 1.2 µM,-18%
same,growth inhibition,[14]; at 3.7 µM,-13%
same,growth inhibition,[14]; at 11.0 µM,-11%
same,growth inhibition,[14]; at 33.0 µM,3%
same,growth inhibition,[14]; at 100.0 µM,36%
same,growth inhibition,[15]; [17],5%
same,growth inhibition,[15]; [18],90% (active)
same,growth inhibition,[15]; at 50.0 µM,7.85%
same,growth inhibition,[16]; at 1.2 µM,1%
same,growth inhibition,[16]; at 3.7 µM,2%
same,growth inhibition,[16]; at 11.0 µM,1%
same,growth inhibition,[16]; at 33.0 µM,10%
same,growth inhibition,[16]; at 100.0 µM,53%
COc1c(O)c(C=O)c(Br)c(C=O)c1O,growth inhibition,[1]; at 1.2 µM,2%
same,growth inhibition,[1]; at 3.7 µM,6%
same,growth inhibition,[1]; at 11.0 µM,17%
same,growth inhibition,[1]; at 33.0 µM,49%
same,growth inhibition,[1]; at 100.0 µM,91% (active)
same,growth inhibition,[2]; at 1.2 µM,0%
same,growth inhibition,[2]; at 3.7 µM,5%
same,growth inhibition,[2]; at 11.0 µM,4%
same,growth inhibition,[2]; at 33.0 µM,17%
same,growth inhibition,[2]; at 100.0 µM,68%
same,growth inhibition,[3]; at 1.2 µM,24%
same,growth inhibition,[3]; at 3.7 µM,43%
same,growth inhibition,[3]; at 11.0 µM,75% (active)
same,growth inhibition,[3]; at 33.0 µM,95% (active)
same,growth inhibition,[3]; at 100.0 µM,99% (active)
same,growth inhibition,[4]; at 1.2 µM,-2%
same,growth inhibition,[4]; at 3.7 µM,0%
same,growth inhibition,[4]; at 11.0 µM,8%
same,growth inhibition,[4]; at 33.0 µM,30%
same,growth inhibition,[4]; at 100.0 µM,82% (active)
same,growth inhibition,[5]; at 1.2 µM,4%
same,growth inhibition,[5]; at 3.7 µM,7%
same,growth inhibition,[5]; [17],16%
same,growth inhibition,[5]; at 11.0 µM,15%
same,growth inhibition,[5]; at 33.0 µM,47%
same,growth inhibition,[5]; [18],97% (active)
same,growth inhibition,[5]; at 50.0 µM,98.2% (active)
same,growth inhibition,[5]; at 100.0 µM,86% (active)
same,growth inhibition,[6]; at 1.2 µM,3%
same,growth inhibition,[6]; at 3.7 µM,6%
same,growth inhibition,[6]; [17],16%
same,growth inhibition,[6]; at 11.0 µM,14%
same,growth inhibition,[6]; at 33.0 µM,47%
same,growth inhibition,[6]; [18],98% (active)
same,growth inhibition,[6]; at 50.0 µM,82.1% (active)
same,growth inhibition,[6]; at 100.0 µM,95% (active)
same,growth inhibition,[7]; at 1.2 µM,1%
same,growth inhibition,[7]; at 3.7 µM,4%
same,growth inhibition,[7]; at 11.0 µM,11%
same,growth inhibition,[7]; at 33.0 µM,42%
same,growth inhibition,[7]; at 100.0 µM,83% (active)
same,growth inhibition,[8]; [17],16%
same,growth inhibition,[8]; [18],96% (active)
same,growth inhibition,[8]; at 50.0 µM,99% (active)
same,growth inhibition,[9]; at 1.2 µM,2%
same,growth inhibition,[9]; at 3.7 µM,0%
same,growth inhibition,[9]; at 11.0 µM,17%
same,growth inhibition,[9]; at 33.0 µM,40%
same,growth inhibition,[9]; at 100.0 µM,90% (active)
same,growth inhibition,[10]; [17],12%
same,growth inhibition,[10]; [18],95% (active)
same,growth inhibition,[10]; at 50.0 µM,66.5%
same,growth inhibition,[11]; at 1.2 µM,-4%
same,growth inhibition,[11]; at 3.7 µM,-1%
same,growth inhibition,[11]; [17],-1%
same,growth inhibition,[11]; at 11.0 µM,3%
same,growth inhibition,[11]; at 33.0 µM,54%
same,growth inhibition,[11]; [18],98% (active)
same,growth inhibition,[11]; at 50.0 µM,98.9% (active)
same,growth inhibition,[11]; at 100.0 µM,97% (active)
same,growth inhibition,[12]; at 1.2 µM,-1%
same,growth inhibition,[12]; at 3.7 µM,2%
same,growth inhibition,[12]; at 11.0 µM,5%
same,growth inhibition,[12]; at 33.0 µM,30%
same,growth inhibition,[12]; at 100.0 µM,89% (active)
same,growth inhibition,[13]; at 1.2 µM,5%
same,growth inhibition,[13]; at 3.7 µM,2%
same,growth inhibition,[13]; at 11.0 µM,9%
same,growth inhibition,[13]; at 33.0 µM,43%
same,growth inhibition,[13]; at 100.0 µM,95% (active)
same,growth inhibition,[14]; at 1.2 µM,-2%
same,growth inhibition,[14]; at 3.7 µM,3%
same,growth inhibition,[14]; at 11.0 µM,12%
same,growth inhibition,[14]; at 33.0 µM,53%
same,growth inhibition,[14]; at 100.0 µM,94% (active)
same,growth inhibition,[15]; [17],7%
same,growth inhibition,[15]; [18],98% (active)
same,growth inhibition,[15]; at 50.0 µM,99% (active)
same,growth inhibition,[16]; at 1.2 µM,0%
same,growth inhibition,[16]; at 3.7 µM,-1%
same,growth inhibition,[16]; at 11.0 µM,5%
same,growth inhibition,[16]; at 33.0 µM,24%
same,growth inhibition,[16]; at 100.0 µM,90% (active)
